Measurements as given in PubChem BioAssay AID2675 (National Center for Advancing Translational Sciences (NCATS), 2010).
Screen size: about 280,000 compounds; about 100 (0.036%) were called active. Inconclusive results (about 11%) are left out. Calls follow the shape of the dose curve; as a rule, active = well fitted inhibition curve with a large enough effect in the signal ratio, with a control signal flat (not every such curve was filed as active); inconclusive = small, poorly fitted or top-dose-only effect, or effect the other way, or a change in a side signal; inactive = no such curve, though single readings can be large or run the other way; the % refers to the signal ratio. Only a selection was taken, and actives are over-represented in it overall.

Target: Muscleblind-like protein 1 (Homo sapiens) (UniProt Q9NR56)
Assay: qHTS Assay for Inhibitors of MBNL1-poly(CUG) RNA binding
Details: TR-FRET MBNL1-His/biotin-(CUG)12 binding, 665/545 ratio; series mostly up to 57.5 µM; activity change, negative = inhibition: at the top concentration
Excerpt: NIH Chemical Genomics Center [NCGC] NIH Molecular Libraries Probe Production Centers Network [MLPCN] MLPCN Grant: R03 MH087421-01 Assay Submitter (PI): Charles Thornton NCGC Assay Overview: Expanded CTG repeats in the 3' untranslated region of the DM protein kinase (DMPK) gene causes type I myotonic dystrophy (DM1). DM1 is a multi-systemic disease with a prevalence of 1/7000. Clinical features include myotonia, progressive muscle weakness and wasting, cardiac arrhythmia, insulin resistance, hypersomnolence, cataracts, and other symptoms. The pathogenic effect of expanded CTG repeats stems from deleterious effects of the mutant transcript. CUGexp mRNA accumulates in nuclear foci and sequesters proteins of the muscleblind family, of which MBNL1 is the most common family member in skeletal muscles. The binding interaction between MBNL1 and CUGexp tracts leads to deregulation of alternative splicing and is therefore a key molecular step in the pathogenesis of DM1. To target this binding interaction, we optimized a protein-RNA binding assay in 1536-well format for identification of small molecule inhibitors of biotinylated (CUG)12 and his-tagged MBNL1 binding. Protein-RNA complex of MBNL1-His and Biotin-(CUG)12 captures the detection reagents terbium-labeled anti-His antibody and streptavidin conjugated XL665. This brings the terbium label within close proximity to XL665 to allow time-resolved fluorescence resonance energy transfer (TR-FRET). Inhibitors of MBNL1-(CUG)12 binding will disrupt TR-FRET.
NCGC Assay Protocol Summary: This is a TR-FRET binding assay with MBNL1-His and Biotin-(CUG)12 RNA. The assay uses a ratiometric measurement. In the presence of MBNL1-(CUG)12 complex, the excitation energy is transferred to the XL665 acceptor label, causing emission at 665nm, while the 545nm donor signal […]. Data were normalized to the controls for basal activity (buffer only) and 100% activity (with MBNL1-(CUG)12). […] The final titration was 92 nM to 58 uM. (3) Add 1 ul of terbium labeled anti-His antibody (0.055 ng/ul final concentration) (4) Add 1 ul of streptavidin-XL665 (5 nM final concentration) (5) Incubate 60 min at room temperature (6) Detect the assay plate in a EnVision plate reader (PerkinElmer) with Ex=340 nm, Em1=665 nm and Em2=545 nm. Keywords: mytonic dystrophy type I, DM1, muscleblind like 1, MBNL1, CUG expansion, protein-RNA binding inhibitor, high throughput screening, MLSMR, MLSCN, NIH Roadmap, qHTS and NCGC
% is scaled to controls: 0 for no effect and ±100 for the full control effect.

Muscleblind-like protein 1 (Homo sapiens), sequence (Q9NR56 whole entry, looked up): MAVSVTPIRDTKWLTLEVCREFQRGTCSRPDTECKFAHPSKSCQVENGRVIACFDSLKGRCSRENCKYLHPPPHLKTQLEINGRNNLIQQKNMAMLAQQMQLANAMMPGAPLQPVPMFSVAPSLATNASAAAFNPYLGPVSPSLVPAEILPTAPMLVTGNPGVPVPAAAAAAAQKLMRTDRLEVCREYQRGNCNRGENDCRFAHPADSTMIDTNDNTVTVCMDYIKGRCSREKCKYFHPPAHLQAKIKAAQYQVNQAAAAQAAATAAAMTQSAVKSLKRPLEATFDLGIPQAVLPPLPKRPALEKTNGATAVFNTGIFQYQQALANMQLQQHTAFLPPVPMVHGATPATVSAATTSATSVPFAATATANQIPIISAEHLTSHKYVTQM

Activity change, negative = inhibition, inactive:
Cc1ccc(OCC(=O)Nc2ccc(C(=O)O)cc2NC(=O)COc2ccc(C)c(C)c2)cc1C 6.17%, Cc1[nH]c2ccccc2c1C(=O)CN1CC(C)CC(C)C1 (stereo unspecified) -2.63%, COc1ccc(C(=O)CC(=O)C(=O)Nc2cc([N+](=O)[O-])ccc2OC)cc1 0.59%, COc1ccc(CC(=O)N/N=C/c2cc([N+](=O)[O-])cc(Br)c2O)cc1 -0.176%, Cc1cc(Cl)ccc1C(=O)C1CCCN(C(=O)c2nonc2C)C1 (stereo unspecified) 0.612%, COc1cccc(C(=O)N/N=C(\C)c2cccc(NC(=O)c3ccc(F)cc3)c2)c1OC -0.886%, Cc1ccc2nc(-c3ccncc3)cc(C(=O)Nc3ccncc3)c2c1 20.1%, O=C(NCCCN1CCOCC1)c1ccc2c(c1)N(Cc1cccc(F)c1)C(=O)c1ccccc1S2 76.5%, COc1ccccc1N1CCN(S(=O)(=O)CCNC(=O)c2ccc(OC(C)C)cc2)CC1 1.83%, CCC(C)[C@H](NC(=O)N1CCn2c1nc1ccccc12)C(=O)NCc1ccc(OC)cc1 (stereo partly specified) -2.53%, COc1ccc(NC(=O)c2cc([N+](=O)[O-])ccc2NC(=O)CNC2CCCCC2C)c(OC)c1 (stereo unspecified) 18.6%, Nc1nc(Nc2ccccc2F)nc(NC2CCCCC2)c1[N+](=O)[O-] -5.13%, Cc1cc(=O)[nH]c(Nc2cccc(Br)c2)n1 -10%, COc1cccc(CN(C)CC(O)COC(c2ccccc2)c2ccccc2C)c1 (stereo unspecified) -1.85%, CCCCCN(C(=O)CCC(=O)OCC(=O)NCc1ccc(OC)cc1)c1c(N)n(CCCC)c(=O)[nH]c1=O -3.21%, CC(=O)N1c2ccc(S(=O)(=O)N3CCC(C(=O)N4CCN(c5ccccc5)CC4)CC3)cc2CC1C (stereo unspecified) -1.97%, COc1ccc(OC)c(CNC(=O)Cn2nc(C)c3c(C)n(-c4ccc(C)cc4)nc3c2=O)c1 -0.935%, O=C(NCc1cccc(Cl)c1)C1CCC(=O)N(C2CC2)C1 (stereo unspecified) -9.91%, COC(=O)c1cc(S(=O)(=O)N2CCN(c3cc(C)ccc3C)CC2)c[nH]1 0.607%, Cc1cc(Cl)ccc1OCCCC(=O)Nc1cccc(-n2cnnn2)c1 -0.924%, O=C(Nc1ccccc1N1CCCC1)c1ccc2ccccc2c1 9.01%, CCCn1c(C2CCCN2c2nc(-c3ccc(OC)cc3)cs2)nc2ccccc21 (stereo unspecified) 46.7%, COc1ccc(CCNC(=O)c2ccccc2OCc2ccccc2)cc1 -4.43%, CCCCN(CCCC)CCCNC(=O)CN1C(=O)COc2ccc(S(=O)(=O)N3CCC(C)CC3)cc21 -14.2%, COC(=O)c1ccc(CN2CCCC(C(=O)Nc3cccc(-n4cnnn4)c3)C2)cc1 (stereo unspecified) -5.86%, CCC(=O)c1cn(CCOc2ccccc2OC)c2ccccc12 2.83%, CCOc1ccc(NC(=O)c2nc(SCC)ncc2Cl)cc1 -14.6%, COc1cccc(CCNC(=O)c2cccc(NC(=O)C3=C(C)OCCS3)c2)c1 -1.35%, COc1ccc(CN(C)C(=O)c2cc(-c3ccc(C)cc3C)nc3ccccc23)c(OC)c1OC -0.265%, COc1cccc(NC(=O)C2CCCN(c3ncnc4c3nc3n4CCCCC3)C2)c1 (stereo unspecified) -5.89%, Cc1ccc(CN2CCC(n3nccc3NC(=O)CCCc3ccccc3)CC2)o1 5.27%, CCc1ccc(C(CNc2nc(C(F)(F)F)nc3ccccc23)N(C)C)cc1 (stereo unspecified) -3.64%, COc1ccc(CCNCc2c(-c3ccccc3)n(C)c3ccccc23)cc1 -10.3%, CCOc1ccc(NC(=O)C(C)N2C(=O)c3ccccc3C2=O)cc1 (stereo unspecified) 1.24%, CCOc1ccc(NC(=O)CCCCCN2C(=O)[C@@H]3Cc4ccccc4CN3C2=O)cc1 4.13%, C=CCNc1nc(N)c([N+](=O)[O-])c(NC2CCCCC2)n1 -5.63%, CCCC(=O)N1CCN(c2nnc(-c3ccc(C)cc3)c3ccccc23)CC1 15%, COc1ccc(NS(=O)(=O)c2cc(C(=O)Nc3ccccc3C(=O)O)ccc2C)cc1 -13.3%, CC(CCc1ccc(O)cc1)NCc1ccc(Cl)cc1Cl (stereo unspecified) -4.16%, CCc1ccc(NC(=O)CN2CCC(C(=O)c3ccc(OC)cc3)CC2)cc1 2.27%, CCc1ccc(/C=N/NC(=O)c2nnn(-c3nonc3N)c2CN2CCc3ccccc32)cc1 1.76%, CC(=O)N1CCOc2ccc(S(=O)(=O)N3CCN(c4cccc(C(F)(F)F)c4)CC3)cc21 -1.07%, Cc1cc(=O)oc2c(C)c(OC(C)C(=O)NC3CCN(Cc4ccccc4)CC3)ccc12 (stereo unspecified) -6.34%, O=C(NCCCO)c1cc2c([nH]c3ccccc32)c(-c2ccc(F)cc2)n1 -3.77%, CC(C)c1ccc(S(=O)(=O)N2CCN(C(=O)c3ccc(N4CCCC4)c([N+](=O)[O-])c3)CC2)cc1 -3.33%, Cc1ccc(C)c(N2CCN(C(=O)CCCn3c(=O)c4cccn4c4cccnc43)CC2)c1 -1.23%, Cc1nnc(NC(=O)C(c2ccccc2)c2ccccc2)s1 1.22%, C[C@H](NC(=O)[C@@H]1Cc2ccccc2CN1C(=O)OC(C)(C)C)C(=O)NC1CCCC1 0.26%, COc1cccc(C(=O)Nc2ccc(N3CCN(C(=O)c4ccco4)CC3)cc2)c1 -4.34%, O=C(c1ccccc1)N1N=C(c2ccccc2O)CC1c1ccc(Br)cc1 (stereo unspecified) -12.2%, CCOc1ccc(CCNC(=O)CCc2nnc3ccc(N4CCCC4)nn23)cc1OCC 13.4%
